Out of some 68,000 compounds screened, about 2,700 (4%) showed an effect of 50% or more. The entries come from a sample that favours strong results as a whole.

The test system of the test is Plasmodium berghei. In words: Screen against P. berghei liver stage (PbLuc), transformed with Luciferase, at 2uM. Type of test: functional, HepG2. The settings on record: tested at 2 uM.
As to `CN(C)C(=O)c1csc(-c2ccoc2)n1`, the INHIBITION is listed as 38.83%.
With `O=C(c1ccc2[nH]nnc2c1)N1CCC(Nc2cccnn2)CC1` the figure was -23.42%.
For the compound `Cn1cc(N2CCC(NC(=O)c3c(F)cccc3Cl)C2=O)cn1` (configuration not stated), the INHIBITION was 50.98%.
The result for `COc1ccc(CC(=O)N2CCC(c3nnc4n3CCC4)CC2)cc1F` reads -25.23%.
Regarding `CCc1nnc(C2Cc3ccccc3CN2Cc2cc(C)on2)o1` (configuration not stated), the INHIBITION is given as 33.9%.
The result for `Cc1nc2ccc(Cl)cn2c1CN1CCN(S(=O)(=O)N2CCCC2)CC1` reads -21.9%; that for `CCNC(=O)C1CCN(c2nc(-c3ccco3)nc3c2CCNCC3)C1` (configuration not stated), 40.47%.
With `Cc1noc([C@H]2C[C@H]3OCC[C@H]3N(S(C)(=O)=O)C2)n1` the figure was 25.58%; with `CC1CN(CC(=O)NC2CCOCC2)CCN1Cc1nccn1C` (configuration not stated), -0.99%; with `CC(O)CN1CCC(CN(C)Cc2ccc(C#N)cc2)CC1` (configuration not stated), -3.99%.
Take `CCC(CC)c1cc(CNC(=O)N2CCCC(C(=O)NC)C2)on1` (configuration not stated): the INHIBITION was 59.8%.
With `CC(C)C(=O)N1CCCC(Cc2ncccn2)C1` (configuration not stated) the figure was -24.73%; with `COc1ccc(C(=O)N2CCOCC2c2[nH]ncc2C)cc1F` (configuration not stated), -53.71%.
With `CCOCC1CN(CC2CC2)Cc2nn(C)cc21` (configuration not stated) the figure was 4.99%; with `Cc1nn(C)c(Cl)c1C1CCCN1C(=O)c1csnn1` (configuration not stated), 75.98%; with `CC(C)c1nnc2n1CCN(C(=O)c1cc3cc(F)ccc3[nH]1)C2`, 31.57%.
The result for `CS(=O)(=O)c1ccc(Cl)c(C(=O)NCCC2=CCCCC2)c1` reads 6.92%; that for `OC1(CN2CCC(Oc3cccnc3)CC2)CNCCOC1` (configuration not stated), 3.58%; that for `Cc1nccn1C1CCCN(C(=O)c2ccc3c(c2)CCC3)C1` (configuration not stated), -33.61%.
On to `CN(CCc1cccs1)C(=O)Nc1ccc2c(c1)C(=O)N(C)CC2`, for which the INHIBITION amounted to 5.28%.
The result for `Cc1ccnc(NC(=O)C2CCCO2)c1` (configuration not stated) reads 23.39%; that for `CC1CCCN(Cc2cccc(C(=O)Nc3nccs3)c2)C1` (configuration not stated), 63.46%; that for `CCc1noc(C)c1C(=O)N1C[C@H](NS(C)(=O)=O)[C@@H](C2CC2)C1`, 5.47%.
With `Cc1nn(C)c(N2CCOCC2)c1CNCc1ccoc1C` the figure was 10.4%; with `Cc1nc(C(C)C)sc1C(C)N(C)C(=O)c1ccc(=O)n(C)c1` (configuration not stated), -11.76%.
For the compound `N#Cc1cnc2cc(F)cc(F)c2c1NC1CCN(CC(N)=O)CC1`, the INHIBITION is -22.63%.
On to `Cc1nc2cc(C(=O)N3C[C@@H](NS(C)(=O)=O)[C@H](C(C)C)C3)ccc2[nH]1`, for which the INHIBITION worked out at -1.71%.
The result for `CCNC(c1cccnc1)c1ccc(F)cc1F` (configuration not stated) reads 53.98%; that for `CCCN(CCOC)C(=O)c1cc(Cn2c(C)nc3ccccc32)[nH]n1`, -8.53%; that for `CCN1CCc2c(cccc2NC(=O)N(C)C2CCSC2)C1` (configuration not stated), 51.9%.
With `Cc1nn(-c2ccccc2)cc1C(=O)N1CCCC(n2cccn2)C1` (configuration not stated) the figure was 11.1%.
Consider `O=C(CO)N1CCCC2(CCN(c3ccsc3)C2=O)C1` (configuration not stated), for which the INHIBITION is 55.21%.
With `CC(C)Cc1noc(CN(C)C[C@]2(O)CCCN3CCCC[C@@H]32)n1`, the INHIBITION is given as 58.09%.
For `Cc1cccc(NC(=O)N(CCC(F)(F)F)C[C@H](O)CO)c1`, the INHIBITION was -24.88%.
The result for `CC/C=C(/C)C(=O)NS(=O)(=O)c1ccc(C#N)cc1C(F)(F)F` reads 6.08%; that for `O=C(NCc1ccccc1)[C@H]1C[C@H]2CN(S(=O)(=O)C3CC3)C[C@@H]1O2`, 14.94%; that for `CC1CN(CC(=O)NCCc2ccncc2)Cc2ccccc2O1` (configuration not stated), 11.9%.
With `Cc1ccccc1C(=O)NCC(O)c1ccc(F)c(F)c1` (configuration not stated) the figure was 60.13%.
With `Cc1cnc(CN(C)C2CCN(CC(=O)Nc3c(C)n[nH]c3C)C2)o1` (configuration not stated) the figure was 36.65%; with `COCCOc1ccccc1C(=O)N1CCCCC1c1nccs1` (configuration not stated), 45.75%.
Consider `NC(=O)C1CN(C(=O)Nc2ccc(SC(F)(F)F)cc2)CCO1` (configuration not stated), for which the INHIBITION was found to be -31.17%.
The result for `Cc1cc(O)ccc1-c1cc(-c2cnn(C)c2C2CC2)c(C#N)c(N)n1` reads 7.06%.
The result for `CC(=O)NCCNC(=O)c1cnc2c(c1)nc(-c1ccccc1Cl)n2C` reads -5.51%; that for `N#CCCN(CCC#N)C(=O)CN1CCCC1Cc1cccc(F)c1` (configuration not stated), -43.03%; that for `CCOc1ccc(NC(=O)N2CCOC(C(N)=O)C2)cc1C` (configuration not stated), 6.22%.
With `COc1ccc2c(c1)sc(=NC(=O)CSCC(=O)Nc1nccs1)n2C` the figure was 54.16%; with `CCOc1cccc(CCNC(=O)Cc2cccc(O)c2)n1`, 26.74%; with `Cn1nccc1C1CCN(CC(=O)NCC2CC2)CC1`, 7.71%.
Turning to `Cc1nc(C)n(CC2CCCN2Cc2cn3c(C)cccc3n2)n1` (configuration not stated), the INHIBITION worked out at -17.11%.
With `CC(NCc1ccnc(OC2CCC2)c1)c1cnn(C)c1` (configuration not stated) the figure was 18.98%; with `COCCn1ccc(=O)c(OCC(=O)Nc2cccc(Cl)c2)c1C`, 6.41%.
With `Cn1cnc2c1CCN(CCCOc1ccc(S(C)(=O)=O)cc1)C2` the figure was 72.05%; with `CN(C)CCN1CC2(CCN(C(=O)c3cnccn3)CC2)OC1=O`, -48.69%; with `CCc1n[nH]c(C2CN(C(=O)c3ccc4c(c3)COC4)CCO2)n1` (configuration not stated), -0.99%.
The result for `COc1ccc(C(=O)C2CCCN(Cc3cccc(F)c3)C2)c(OC)c1` (configuration not stated) reads -14.94%; that for `COc1ccc(C[C@H]2CN(C(=O)c3ccc(C)nc3)CC[C@@H]2OC)cc1`, 15.57%.
`N#CCCNC(=O)CSc1cc(F)ccc1F`: the INHIBITION is recorded as 51.83%.
The result for `NC(=O)c1cc2c(nc1Oc1ccc(CN3CCCC3)cc1F)CCC2` reads 12.21%; that for `CS(=O)(=O)NCCC(=O)NC1(c2ccc(F)cc2)CCCC1`, 5.17%.
The result for `Cc1cc(C(=O)N2CCN(c3nc4c(C(C)C)cccc4s3)CC2)no1` reads 23.65%; that for `O=C(COC1CCCC1)Nc1ncn(CC(=O)N2CCCCCC2)n1`, 22.29%.
`Cc1cccc(N2CC[C@H]3[C@H]2CCN3C(=O)c2cnn(C)c2)n1`: the INHIBITION turned out to be 3.56%.
With `COc1ccc(-n2ncc(C(C)NC3CCSCC3)c2C)cc1` (configuration not stated) the figure was -62.99%; with `Cc1cc(C)n(C2CCCN(C(=O)CCNS(C)(=O)=O)C2)n1` (configuration not stated), 15.31%; with `Fc1cnc(N2CCC3(CC2)CN(Cc2cccs2)CCO3)nc1`, 43.29%.
With `COc1ccc(C(=O)C2CCCN(c3cc(OC)ncn3)C2)c(C)c1` (configuration not stated) the figure was 60%; with `COc1ccc(NC(=O)CCC2CCCN(S(=O)(=O)C3CC3)C2)cc1Cl` (configuration not stated), 13.99%.
